Values joined by “and” are separate entries in the source; they are usually repeats but may differ in a detail not shown here. Equal entries are not always repeated. ± gives the standard deviation of the averaged measurements.
Assays:
DLD1 [1] = assay: cell viability (CellTiter-Glo) relative to plate median (fraction of plate median); higher = more viable cells; conditions: 5 µM; treatment time 24 h; reporter: 7TFP
Summary of the method: (§1)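 Stable lentiviral TCF/Wnt firefly luciferase reporters (7TFP or TCF4/Wnt) were present in the colorectal cancer cell lines used. These cells received library compounds at a final 5 µM for 24 h, and parallel plates were read for firefly luciferase or CellTiterGlo luminescence. Each well was normalised to the plate median, and the value reported is the mean of two independent replicates.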

HCT116 = assay: as above; conditions: 5 µM; treatment time 24 h; reporter: TCF4/Wnt
Summary of the method: as §1

SW480 [2] = assay: as above; conditions: 5 µM; treatment time 24 h; reporter: 7TFP
Summary of the method: as §1

DLD1 [3] = assay: TCF/Wnt firefly luciferase reporter signal relative to plate median (fraction of plate median); higher = higher Wnt reporter signal; conditions: 5 µM; treatment time 24 h; reporter: 7TFP
Summary of the method: as §1

SW480 [4] = assay: as above; conditions: 5 µM; treatment time 24 h; reporter: 7TFP
Summary of the method: as §1

Row | Compound | cell viability (DLD1 [1]) | cell viability (HCT116) | cell viability (SW480 [2]) | TCF/Wnt firefly luciferase reporter signal (DLD1 [3]) | TCF/Wnt firefly luciferase reporter signal (SW480 [4])
1 | Cc1cc(O)c(C=O)c2c1C(=O)Oc1c(C)c(O)c3c(c1O2)C(O)OC3=O (stereo not given) | 0.975 ± 0.092 | 1.11 | 0.988 ± 0.017 | 1.04 ± 0.068 | 1.02 ± 0.036
2 | CO/N=C1\CN(c2nc3c(cc2F)c(=O)c(C(=O)O)cn3C2CC2)CC1CN (stereo not given) | 1.04 ± 0.06 | 1.09 ± 0.057 | 0.995 ± 0.021 | 0.971 ± 0.11 | 1.06 ± 0.042
3 | Nc1ccc(S(=O)(=O)Nc2ccnn2-c2ccccc2)cc1 | 1.03 ± 0.058 | 1 ± 0.052 | 0.939 ± 0.013 | 1 ± 0.011 | 1.06 ± 0.057
4 | OC1=Cc2c(O)cc(O)cc2OC1(O)c1ccc(O)c(O)c1 (stereo not given) | 0.963 ± 0.053 | 1.07 ± 0.17 | 0.943 ± 0.044 | 0.923 ± 0.07 | 0.9795 ± 0.0021
5 | CC1(C)O[C@@H]2C[C@H]3[C@@H]4C[C@H](F)C5=CC(=O)CC[C@]5(C)[C@H]4[C@@H](O)C[C@]3(C)[C@]2(C(=O)CO)O1 | 1.01 ± 0.025 | 1.025 ± 0.0071 | 1.02 ± 0.047 | 0.949 ± 0.087 | 1.04 ± 0.073
6 | O=C1OC2(c3ccc(O)cc3Oc3cc(O)ccc32)c2ccccc21 | 1.01 ± 0.047 | 0.9885 ± 0.0064 | 1 ± 0.011 | 1.11 ± 0.085 | 1.07 ± 0.028
7 | O=c1cc(-c2ccccc2)oc2cc(O)c(O)c(O)c12 | 1.08 ± 0.021 | 1.06 ± 0.042 | 1.12 ± 0.035 | 0.927 ± 0.073 | 1.02 ± 0.037
8 | COC(=O)c1c(C)cc(OC)cc1O | 0.99 ± 0.071 | 1.03 ± 0.081 | 0.951 ± 0.05 | 0.885 ± 0.047 | 0.869 ± 0.08
9 | COC(=O)C(N)CS (stereo not given) | 0.972 ± 0.054 | 0.965 ± 0.092 | 1 ± 0.036 | 0.836 ± 0.039 | 0.91 ± 0.03
10 | CN(C)CCC=C1c2ccccc2C=Cc2ccccc21 | 1.02 ± 0.034 | 0.998 ± 0.046 | 1.035 ± 0.0071 | 0.991 ± 0.042 | 0.969 ± 0.0085
11 | O=C1CN(/N=C/c2ccc(-c3ccc([N+](=O)[O-])cc3)o2)C(=O)N1 | 0.999 ± 0.044 | 0.9895 ± 0.005 | 0.97 ± 0.018 | 1 ± 0.042 | 1.02 ± 0.014
12 | CC(=O)OCC1=C(C(=O)O)N2C(=O)[C@@H](NC(=O)Cc3cccs3)[C@H]2SC1 | 1.05 ± 0.021 | 1.06 ± 0.021 | 1.03 ± 0.028 | 0.953 ± 0.016 | 1 ± 0.028
13 | CN(C)CC[C@@H](c1ccc(Cl)cc1)c1ccccn1 | 1.01 and 0.901 | 0.96 and 1.04 | 0.968 and 1.01 | 0.862 and 1.08 | 0.778 and 1.05
14 | CC(=O)Nc1cc2nc3ccccc3oc-2cc1=O [N-Acetylquestiomycin A] | 0.985 ± 0.092 | 1.1 ± 0.057 | 1.06 ± 0.087 | 1.24 ± 0.12 | 1.145 ± 0.0071
15 | CO[C@H]1C[C@@H]2CC[C@@H](C)[C@@](O)(O2)C(=O)C(=O)N2CCCC[C@H]2C(=O)O[C@H]([C@H](C)C[C@@H]2CC[C@@H](O)[C@H](OC)C2)CC(=O)[C@H](C)/C=C(\C)[C@@H](O)[C@@H](OC)C(=O)[C@H](C)C[C@H](C)/C=C/C=C/C=C/1C | 1.18 ± 0.028 | 0.976 ± 0.049 | 1.35 ± 0.11 | 0.838 ± 0.15 | 1.2 ± 0.21
16 | Nc1[nH]cnc2ncnc1-2 | 1.2 | 1.1 ± 0.071 | 1.82 ± 0.028 | 0.981 ± 0.012 | 1.65 ± 0.26
17 | CN1CCN(C2=Nc3cc(Cl)ccc3Nc3ccccc32)CC1 | 1.12 ± 0.071 | 1.05 ± 0.1 | 1.005 ± 0.0071 | 0.916 ± 0.058 | 0.97 ± 0.043
18 | Cc1scc2c1N(C(=O)CN1CCN(C)CC1)c1ccccc1NC2=O | 1.03 ± 0.073 | 1 ± 0.071 | 0.996 ± 0.034 | 0.984 ± 0.052 | 0.954 ± 0.04
19 | CC=CC1=C(C(=O)O)N2C(=O)[C@@H](NC(=O)[C@H](N)c3ccc(O)cc3)[C@H]2SC1 | 0.992 ± 0.012 | 1.03 ± 0.06 | 0.983 ± 0.039 | 1.09 ± 0.099 | 1.17 ± 0.064
20 | CC1(C)S[C@@H]2[C@H](NC(=O)[C@H](N)c3ccccc3)C(=O)N2[C@H]1C(=O)O | 0.963 ± 0.0099 | 1.14 ± 0.13 | 0.969 ± 0.1 | 1 ± 0.083 | 0.917 ± 0.027
21 | O=c1c2ccccc2oc2ccccc12 | 0.986 ± 0.016 | 0.98 ± 0.043 | 0.98 ± 0.029 | 0.985 ± 0.036 | 0.916 ± 0.03
22 | O=C(O[C@@H]1Cc2c(O)cc(O)cc2O[C@@H]1c1cc(O)c(=O)c2c(O)c(O)cc([C@H]3Oc4cc(O)cc(O)c4C[C@H]3O)c2c1)c1cc(O)c(O)c(O)c1 | 1.04 ± 0.069 | 1.15 ± 0.028 | 1.01 ± 0.021 | 1.1 ± 0.057 | 1.04 ± 0.05
23 | C=C1CC[C@H](O)C/C1=C/C=C1\CCC[C@]2(C)[C@@H]([C@H](C)CCCC(C)C)CC[C@@H]12 | 1.025 ± 0.0071 | 0.969 ± 0.044 | 0.97 ± 0.057 | 0.84 ± 0.04 | 0.882 ± 0.054
24 | CC[C@@H](CO)NCCN[C@@H](CC)CO | 0.963 ± 0.12 | 1.03 ± 0.021 | 1.02 ± 0.059 | 1.2 ± 0.05 | 1.19 ± 0.035
25 | CC(C)C[C@@H]1NC(=O)CNC1=O [Cyclo(leucylglycyl)] | 0.991 ± 0.042 | 1.05 ± 0.057 | 0.949 ± 0.072 | 0.956 ± 0.028 | 0.935 ± 0.044
26 | CO[C@H]1/C=C/O[C@@]2(C)Oc3c(C)c(O)c4c(O)c(c(/C=N/N5CCN(C)CC5)c(O)c4c3C2=O)NC(=O)/C(C)=C\C=C\[C@H](C)[C@H](O)[C@@H](C)[C@@H](O)[C@@H](C)[C@H](OC(C)=O)[C@@H]1C | 1.01 ± 0.064 | 1.07 ± 0.13 | 1.05 ± 0.028 | 1.01 ± 0.037 | 1.08 ± 0.057
27 | CCN1CCN(C(=O)N[C@@H](C(=O)N[C@@H]2C(=O)N3[C@@H]2SC(C)(C)[C@@H]3C(=O)O)c2ccccc2)C(=O)C1=O | 0.994 ± 0.0085 | 0.993 ± 0.039 | 1.02 ± 0.039 | 1.05 ± 0.014 | 1.03 ± 0.086
28 | CC1(C)C[C@@H]2C(=O)CC[C@H]3O[C@]3(C)CC[C@H]21 | 1.09 ± 0.057 | 1.01 ± 0.073 | 1.02 | 1.03 ± 0.047 | 0.985 ± 0.036
29 | COc1cc2oc3cc(OC)c(OC)c(CC=C(C)C)c3c(=O)c2c(OC)c1CC=C(C)C | 1.03 ± 0.028 | 1.08 ± 0.13 | 1.035 ± 0.0071 | 1.23 ± 0.12 | 1.02 ± 0.06
30 | C[C@@H]1O[C@@H](OC[C@H]2O[C@@H](Oc3c(-c4ccc(O)c(O)c4)oc4cc(O)cc(O)c4c3=O)[C@H](O)[C@@H](O)[C@@H]2O)[C@H](O)[C@H](O)[C@H]1O [RUTOSIDE  (rutin)] | 0.972 | 0.881 ± 0.16 | 1.01 ± 0.016 | 1.03 ± 0.042 | 0.769 ± 0.53

— the supplement of paper PMC6522484
